WRN helicase inh-1 = qHTS for Inhibitors of WRN Helicase | Bifunctional 3'-5' exonuclease/ATP-dependent helicase WRN (Homo sapiens), Q14191 | WRN helicase unwinding, fluorescent forked duplex, kinetic | Potency, µM (series often up to 114 µM), for the others: at the top dose activity change, negative = inhibition, hits mostly inhibitors | 360,000 tested, 0.46% active | AID 651768, 2012; further: on the % scale 0 is the no-effect control and ±100 the full control effect; nearly all actives have a fitted effect of over 55% in size
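WRN at 20 nM final preincubated with compound 15 min at room temperature; reaction started with 100 nM fluorophore/quencher forked duplex oligonucleotide and 2 mM ATP final. Unwinding followed kinetically by red fluorescence (ex 525, em 598 nm).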
Pol kappa inh-1 = qHTS for Inhibitors of Polymerase Kappa; AID 588579, 2011; purified Pol kappa, fluorescent DNA synthesis assay, 10 min; Potency, µM (titrated, usually from 107 µM), without a hit: top-dose activity, negative = inhibition, most hits filed as inhibitors; 400,000 tested, 0.53% active; further: on the % scale 0 is the no-effect control and ±100 the full control effect
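Here, compound and 10 nM enzyme are combined for 15 min at room temperature; adding 50 nM substrate (final) starts DNA synthesis, tracked by fluorescence at 0 and 10 min against buffer-only wells.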
Pol eta inh-1 = qHTS for Inhibitors of Polymerase Eta; recombinant Pol eta, fluorescent DNA replication assay; 390,000 tested, 1.2% active; Potency, µM (doses to about 114 µM), for inactives: top-dose activity change, negative = inhibition, most hits filed as inhibitors; DNA polymerase eta (Homo sapiens), Q9Y253; further: on the % scale 0 is the no-effect control and ±100 the full control effect
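Pol eta (10 nM) was preincubated with compounds for 15 min at room temperature, after which fluorescent replication substrate (50 nM final) was added to start the reaction. Fluorescence was read kinetically at 0 and 10 min.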
FEN1 inh-1 = qHTS Assay for the Inhibitors of Human Flap endonuclease 1 (FEN1); P39748; Recombinant FEN1 flap cleavage, fluorescence, 15 min; Potency, µM (doses to about 114 µM), for inactives: at the highest dose activity change, negative = inhibition, usual class: inhibitors; 390,000 tested, 0.35% active; AID 588795, 2011; further: on the % scale 0 is the no-effect control and ±100 the full control effect; nearly all actives have a fitted effect of over 65% in size
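Potency values derive from four-parameter Hill fits of normalized qHTS data. The reaction used 10 nM FEN1 preincubated 15 min at room temperature with compound, then 50 nM DNA substrate, read at 0 and 15 min.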
Pol beta inh = qHTS Assay for Inhibitors of DNA Polymerase Beta. AID 485314, 2010. 340,000 tested, 1.3% active. Pol beta primer extension/strand displacement, fluorescence kinetic. Potency, µM (highest dose often 114 µM), for the others: top-dose activity change, negative = inhibition, most hits filed as inhibitors; further: on the % scale 0 is the no-effect control and ±100 the full control effect
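Human Pol beta at 10 nM; strand-displacement substrate 50 nM final. Compound exposure 15 min at room temperature before start, reaction 10 min at room temperature.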
Pol iota inh = qHTS for Inhibitors of Polymerase Iota | DNA polymerase iota (Homo sapiens), Q9UNA4 | Pol iota fluorescent replication assay, 10 min | Potency, µM (doses to about 115 µM), without a hit: at the highest dose activity, negative = inhibition, usual class: inhibitors | 390,000 tested, 1% active | AID 588590, 2011
Target sequence (Q9UNA4 whole entry, looked up): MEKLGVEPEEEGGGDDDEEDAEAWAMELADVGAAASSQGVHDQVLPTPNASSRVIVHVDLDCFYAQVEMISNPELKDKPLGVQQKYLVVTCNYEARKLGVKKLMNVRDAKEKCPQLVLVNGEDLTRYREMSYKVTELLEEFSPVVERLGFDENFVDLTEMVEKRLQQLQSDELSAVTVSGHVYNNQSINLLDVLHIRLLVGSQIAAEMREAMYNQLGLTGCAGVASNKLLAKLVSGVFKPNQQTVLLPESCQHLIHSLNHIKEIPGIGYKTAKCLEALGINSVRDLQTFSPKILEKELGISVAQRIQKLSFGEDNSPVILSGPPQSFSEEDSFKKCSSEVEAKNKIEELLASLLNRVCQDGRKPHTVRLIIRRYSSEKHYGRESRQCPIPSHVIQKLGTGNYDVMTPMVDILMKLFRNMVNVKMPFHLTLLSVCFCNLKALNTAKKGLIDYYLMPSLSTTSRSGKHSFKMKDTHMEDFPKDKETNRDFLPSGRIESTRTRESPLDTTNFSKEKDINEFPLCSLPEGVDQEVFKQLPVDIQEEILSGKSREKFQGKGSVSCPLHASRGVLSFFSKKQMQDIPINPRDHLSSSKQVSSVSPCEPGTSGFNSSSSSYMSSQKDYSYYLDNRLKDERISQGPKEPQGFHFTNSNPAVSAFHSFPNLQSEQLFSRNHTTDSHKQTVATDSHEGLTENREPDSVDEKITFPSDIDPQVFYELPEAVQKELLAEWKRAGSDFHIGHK
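Pol iota at 10 nM preincubated 15 min with compounds at room temperature; reaction started with fluorescent substrate, 50 nM final. Fluorescence read kinetically at 0 and 10 min; buffer-only wells as negative control.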
PGK validate = qHTS for inhibitors of Phosphogylcerate Kinase: Hit Validation Screen | shares compounds with Pol kappa inh-1 | TbPGK coupled GAPDH assay, Kinase-Glo luminescence | Potency, µM (top dose mostly 57.5 µM), for the others: at the top dose activity change, negative = inhibition, hits mostly inhibitors | 500 tested, 79% active | AID 686980, 2013; further: on the % scale 0 is the no-effect control and ±100 the full control effect; nearly all actives have a fitted effect of over 65% in size
Pol iota confirm = qHTS for Inhibitors of Polymerase Iota: Confirmatory Assay for Cherry-picked Compounds. shares compounds with Pol kappa inh-1. Pol iota primer extension, TAMRA/BHQ fluorescence. Potency, µM, actives largely listed as inhibitors. 1,500 tested, 77% active. AID 720496, 2013
Pol kappa inh-2 = qHTS for Inhibitors of Polymerase Kappa: Confirmatory Assay for Cherry-picked Compounds. 920 tested, 76% active. Potency, µM, most hits filed as inhibitors. shares compounds with Pol eta inh-1. purified Pol-kappa, fluorescent strand-displacement substrate
Pol eta inh-2 = qHTS for Inhibitors of Polymerase Eta: Confirmatory Assay for Cherry-picked Compounds. shares compounds with Pol eta inh-1. Potency, µM, actives largely listed as inhibitors. 2,600 tested, 64% active. Pol eta primer extension, TAMRA/BHQ fluorescence, 10 min
FEN1 inh-2 = qHTS Assay for the Inhibitors of FEN1: Confirmatory Assay for Cherry-picked Compounds; FEN1 flap cleavage, TAMRA/BHQ2 fluorogenic DNA substrate; shares compounds with FEN1 inh-1; AID 720498, 2013; Potency, µM, most hits filed as inhibitors; 880 tested, 79% active; further: nearly all actives have a fitted effect of over 60% in size
WRN helicase inh-2 = qHTS for Inhibitors of WRN Helicase: Confirmatory Assay for Cherry-picked Compounds. 610 tested, 63% active. shares compounds with WRN helicase inh-1. Potency, µM (highest dose often 57.1 µM), inactives show at the highest dose activity, negative = inhibition, most hits filed as inhibitors. WRN helicase DNA unwinding, fluorescence kinetic; further: nearly all actives have a fitted effect of over 65% in size
TO DNA binding = qHTS for Inhibitors of WRN Helicase: Thiazole Orange DNA Binding Counterscreen; shares compounds with WRN helicase inh-1; thiazole orange DNA binding displacement, fluorescence; Potency, µM (highest dose often 57.1 µM), inactives show top-dose activity change, negative = inhibition, actives largely listed as inhibitors; 610 tested, 10% active; AID 720499, 2013;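 further: drop in dye fluorescence marks compound binding to DNA; on the % scale 0 is the no-effect control and ±100 the full control effect; nearly all actives have a fitted effect of over 60% in size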
BLM helicase inh = qHTS for Inhibitors of WRN Helicase: BLM Helicase Counterscreen for WRN Inhibitors; AID 720503, 2013; Potency, µM (top dose mostly 57.1 µM), without a hit: at the top dose activity change, negative = inhibition, actives largely listed as inhibitors; 610 tested, 60% active; shares compounds with WRN helicase inh-1; Recombinant BLM helicase DNA unwinding, red fluorescence; further: nearly all actives have a fitted effect of over 60% in size
An asterisk follows results filed as active; [ ] = another dose, or the depositor's remark. An excerpt weighted towards active compounds, which were near 2.4% of everything screened. The call rests on the fitted dose curve; in most records, active means well fitted curve in the direction sought with a large enough effect; inconclusive means small, poorly fitted or top-dose-only effect, or another doubt; inactive means no such curve, though single readings can be large; an effect the other way counts as inactive or inconclusive. Potency means the concentration at half of the fitted maximal effect.

`Cc1cccc(C)c1NC(=O)CSc1nccn1C` gave Pol kappa inh-1 -2%, Pol eta inh-1 -17%, FEN1 inh-1 -15%, Pol beta inh 46% and Pol iota inh 15%.
c1cnc(N2CCN(c3ncc4c(n3)CCNC4)CC2)nc1 was read as Pol kappa inh-1 -30%, Pol eta inh-1 18µM*, FEN1 inh-1 8%, Pol beta inh 45µM*, Pol iota inh inconclusive, Pol iota confirm 17*, Pol kappa inh-2 3*, Pol eta inh-2 24*, FEN1 inh-2 15*, WRN helicase inh-2 22µM*, TO DNA binding inconclusive and BLM helicase inh inconclusive.
Cc1cc(C)cc(NC(=O)CSc2ccc(-c3ccco3)nn2)c1 was read as WRN helicase inh-1 -16%, Pol kappa inh-1 -6%, Pol eta inh-1 -9%, FEN1 inh-1 -3%, Pol beta inh -15% and Pol iota inh 43%.
`O=C(N/N=C/c1ccc(O)c(O)c1)N/N=C/c1ccc(O)c(O)c1` gave WRN helicase inh-1 4µM*, Pol kappa inh-1 0.79µM*, Pol eta inh-1 0.71µM*, FEN1 inh-1 2.5µM*, Pol beta inh 0.32µM*, Pol iota inh 0.89µM*, PGK validate 1.2µM*, Pol iota confirm 3*, Pol kappa inh-2 2.1*, Pol eta inh-2 6*, WRN helicase inh-2 0.96µM*, TO DNA binding inconclusive and BLM helicase inh 1.1µM*.
O=C(O)c1cc(NC(=O)c2ccc([N+](=O)[O-])cc2)cc(NC(=O)c2ccc([N+](=O)[O-])cc2)c1 was read as WRN helicase inh-1 -2%[11.6 µM], Pol kappa inh-1 -9%, Pol eta inh-1 inconclusive, FEN1 inh-1 inconclusive, Pol beta inh 9%, Pol iota inh -12% and FEN1 inh-2 inconclusive.
COc1cc(C)c2c(c1C=O)Oc1c(c(C)c(O)c3c1C(O)OC3=O)OC2=O (centres undefined) was read as WRN helicase inh-1 50µM*, Pol kappa inh-1 22µM*, Pol eta inh-1 16µM*, FEN1 inh-1 inconclusive, Pol beta inh 7.9µM*, Pol iota inh 45µM*, PGK validate 4.6µM*, Pol iota confirm 42*, Pol eta inh-2 21* and FEN1 inh-2 76*.
For O=C(c1cccc(-n2cccc2)c1)N1CCN(S(=O)(=O)c2ccccc2)CC1 the results were WRN helicase inh-1 18µM*, Pol kappa inh-1 18µM*, Pol eta inh-1 8.9µM*, FEN1 inh-1 inconclusive, Pol iota inh 8.9µM*, Pol iota confirm 4.2*, Pol eta inh-2 8.5*, WRN helicase inh-2 4.3µM*, TO DNA binding inconclusive and BLM helicase inh 1.1µM*.
COc1ccccc1-c1nc2c(c(SCC(=O)Nc3ccc(C)c(C)c3)n1)Cc1c(CO)cnc(C)c1O2 was read as Pol kappa inh-1 -11%, Pol eta inh-1 inconclusive, FEN1 inh-1 -8%, Pol beta inh 0%, Pol iota inh -2%, Pol iota confirm inconclusive and Pol eta inh-2 inconclusive.
O=C(CCc1ccc(O)c(O)c1)N/N=C/c1cc2c(cc1[N+](=O)[O-])OCO2 was read as WRN helicase inh-1 inconclusive, Pol kappa inh-1 25µM*, Pol eta inh-1 18µM*, FEN1 inh-1 inconclusive, Pol beta inh 25µM*, Pol iota inh 32µM*, Pol iota confirm inconclusive, Pol eta inh-2 30*, WRN helicase inh-2 22µM*, TO DNA binding 30µM* and BLM helicase inh 8.6µM*.
For CC1=Nc2ccccc2/C1=C\c1nc(-c2ccc(F)cc2)oc1O the results were WRN helicase inh-1 inconclusive, Pol kappa inh-1 inconclusive, Pol eta inh-1 inconclusive, FEN1 inh-1 71µM*, Pol beta inh 35µM*, Pol iota inh inconclusive, Pol iota confirm inconclusive, Pol eta inh-2 34*, FEN1 inh-2 24*, WRN helicase inh-2 19µM*, TO DNA binding 106% and BLM helicase inh 19µM*.
For C/C(O)=C1\C(=O)[C@@H]2[C@H]3c4c[nH]c5cccc(c45)C[C@H]3C(C)(C)N2C1=O the results were Pol kappa inh-1 -5%[19.4 µM].
Screening COc1ccc(-c2cc(C(=O)Nc3cnn(Cc4ccc(F)cc4)c3)no2)cc1OC returned Pol kappa inh-1 -24%, Pol eta inh-1 -11%, FEN1 inh-1 -1%, Pol beta inh -27% and Pol iota inh 7%.
